# Source: PubChem BioAssay (National Center for Advancing Translational Sciences (NCATS))
# The sample as a whole holds a higher share of hits than the screen did.
# L3MBTL1 inh: inhibitors of human L3MBTL1; AlphaScreen L3MBTL1–H3K9me1 peptide binding; Potency, µM (highest dose often 57.1 µM), hits mostly inhibitors; actives 0.66% (n = 230,000); AID 485360; note: nearly all actives have a fitted effect of over 60% in size
#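 L3MBTL1 50 nM + b-AHA-H3(1-15)K9me1 75 nM, 30 min RT; compound added, 30 min RT; streptavidin donor/Ni-chelate acceptor beads 10 ug/mL each final, 30 min RT dark; AlphaScreen read.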
# BLM helicase inh: inhibitors of human Bloom syndrome helicase BLM | P54132 | recombinant BLM DNA unwinding, fluorescence dequenching | Potency, µM (series often up to 56.1 µM), usual class: inhibitors | AID 2528 | actives 0.2% (n = 350,000); note: nearly all actives have a fitted effect of over 35% in size
# APEX1 inh: blocks human APE1 abasic DNA cleavage | actives 0.35% (n = 350,000) | Potency, µM (highest dose often 65.8 µM), actives largely listed as inhibitors | P27695 | AID 2517 | recombinant APE1, TAMRA/BHQ-2 abasic DNA cleavage fluorescence; note: nearly all actives have a fitted effect of over 55% in size
# Target sequence (P27695 whole entry, looked up): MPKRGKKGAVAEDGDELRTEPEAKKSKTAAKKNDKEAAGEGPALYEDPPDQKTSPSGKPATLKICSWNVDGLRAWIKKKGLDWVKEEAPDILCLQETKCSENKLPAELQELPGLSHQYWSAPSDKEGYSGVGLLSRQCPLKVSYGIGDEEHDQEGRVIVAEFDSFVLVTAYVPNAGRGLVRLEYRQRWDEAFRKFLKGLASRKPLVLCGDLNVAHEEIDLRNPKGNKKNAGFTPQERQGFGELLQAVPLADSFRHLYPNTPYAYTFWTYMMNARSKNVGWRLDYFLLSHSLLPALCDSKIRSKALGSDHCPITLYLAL
#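 Enzyme (0.75 nM final) and test compound are incubated 15 min at room temperature before adding 50 nM quenched THF abasic-site duplex. Cleavage dequenches TAMRA, followed at 525/598 nm over three reads one minute apart.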
# GCN5L2 inh: inhibitors of human GCN5L2 histone acetyltransferase; Q92830; GCN5L2 HAT assay, ThioGlo1 CoA-SH fluorescence; Potency, µM (doses to about 58.9 µM), most hits filed as inhibitors; actives 0.21% (n = 390,000); AID 504327
#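 GCN5L2 (20 nM) in 50mM HEPES pH 7.5, 0.1mM EDTA, 0.01% Tween-20 preincubated 15 min with compounds at room temperature. Reaction started with H3(1-25) 75uM, acetyl-CoA 70uM, ThioGlo1 50uM; CoA-thiol fluorescence (Ex340/Em540) read at 0 and 20 min.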
# RECQ1 inh-1: blocks DNA unwinding by human RECQ1; P46063; RECQ1 DNA unwinding, red fluorescence kinetic read; actives 0.54% (n = 240,000); Potency, µM (doses to about 57.3 µM), hits mostly inhibitors; note: nearly all actives have a fitted effect of over 30% in size
#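 50 nM RECQ1T1 preincubated 15 min with compound in Tris pH 8.0 buffer with MgCl2, DTT, Tween-20 and 2.5 ug/ml poly(dI-dC); started with 200 nM TAMRA/BHQ-2 forked duplex and 2 mM ATP. Unwinding read as fluorescence (525/598 nm), two reads 2 h apart.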
# JMJD2E inh: JMJD2E (human) inhibition | JMJD2E catalytic domain, FDH-coupled NADH fluorescence (FDH is formaldehyde dehydrogenase) | Potency, µM (series often up to 57.1 µM), actives largely listed as inhibitors | actives 1.6% (n = 230,000) | AID 2147; active = well fitted inhibition curve with a large enough effect, not every such curve was filed as active; inconclusive = small, poorly fitted or top-dose-only effect, or another doubt; inactive = no such curve, though single readings can be large or run the other way; note: nearly all actives have a fitted effect of over 50% in size
# Target sequence (B2RXH2 1-337 limits assumed): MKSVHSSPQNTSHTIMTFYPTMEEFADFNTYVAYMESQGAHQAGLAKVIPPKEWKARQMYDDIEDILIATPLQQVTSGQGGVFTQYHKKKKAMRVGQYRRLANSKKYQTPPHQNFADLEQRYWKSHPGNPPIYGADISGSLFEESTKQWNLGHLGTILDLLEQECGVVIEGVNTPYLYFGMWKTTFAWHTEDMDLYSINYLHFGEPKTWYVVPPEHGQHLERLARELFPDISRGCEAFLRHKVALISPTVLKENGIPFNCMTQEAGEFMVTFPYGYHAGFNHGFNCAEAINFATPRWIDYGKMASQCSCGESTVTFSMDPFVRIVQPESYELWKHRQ
# RECQ1 inh conf: confirmation of human RECQ1 helicase inhibitors; shares compounds with RECQ1 inh-1; RECQ1 helicase DNA unwinding, fluorescence; Potency, µM (top dose mostly 229 µM), hits mostly inhibitors; actives 28% (n = 610); AID 2708; note: nearly all actives have a fitted effect of over 45% in size
# ADP FP counter: displaces ADP in a fluorescence polarization counter-screen for RECQ1 hits; shares compounds with RECQ1 inh-1; ADP fluorescence polarization displacement counterscreen; actives 27% (n = 530); Potency, µM (doses to about 228 µM), most hits filed as inhibitors; note: nearly all actives have a fitted effect of over 45% in size
# RECQ1 inh-2: confirmation of human RECQ1 helicase inhibitors | shares compounds with RECQ1 inh-1 | recombinant RECQ1 DNA unwinding, red fluorescence | Potency, µM (doses to about 119 µM), actives largely listed as inhibitors | actives 15% (n = 1,100); note: nearly all actives have a fitted effect of over 50% in size
# Numbers stand for hits; – = inactive; ? = inconclusive; · = not tested or not shown; [ ] = another dose, or the depositor's remark. Unless noted, calls come from the whole dose curve; as a rule, active = well fitted curve in the direction sought with a large enough effect; inconclusive = small, poorly fitted or top-dose-only effect, or another doubt; inactive = no such curve, though single readings can be large; an effect the other way counts as inactive or inconclusive.
SMILES,L3MBTL1 inh,BLM helicase inh,APEX1 inh,GCN5L2 inh,RECQ1 inh-1,JMJD2E inh,RECQ1 inh-2,others
Cc1ccc(Cn2c(=S)[nH]c3ccc(N4CCOCC4)cc3c2=O)o1,–[11.4 µM],–,?,?,18µM,?,·,RECQ1 inh conf=?;ADP FP counter=50µM
CCC1CCCCN1C(=O)CSc1nnc(-c2c[nH]c3ccccc23)o1 (centres undefined),–,–,–,–,–,–,·,
CSc1ccc(C2C(C#N)=C(N)Oc3c2ccc(=O)c2c(C)oc(C)c32)cc1 (centres undefined),?,–,?,?,?,?,?,
Cc1ccc(S(=O)(=O)/N=C2/NC(=O)/C(=C/c3cccnc3)S2)cc1,–,–,–,–,–,–,·,
COC(=O)c1c(NC(=O)COC(=O)c2ccccc2O)sc2c1CCCCC2,–,–,–,–,–,?,·,
O=C1N/C(=N\S(=O)(=O)Cc2ccccc2)S/C1=C/c1cc([N+](=O)[O-])ccc1O,–,–,–,–,–,–,·,RECQ1 inh conf=–;ADP FP counter=–
CCOc1cccc(=O)c2c(C)n(-c3ccc(C(=O)O)cc3)c(C)c12,?,–,?,–,?,?,?,
O=C(CNC(=O)c1ccccc1)NCC1COc2ccccc2O1 (centres undefined),·,–,–,–,–,–,·,
COc1ccccc1-c1nnc(SCC(=O)c2ccc(Cl)cc2)n1-c1ccccc1,·,–,·,–,·,·,·,
Cc1ccc(C(=O)Nc2nc(-c3ccccn3)cs2)o1,?,–,–,–,–,?,·,
CCn1c(SCC(=O)c2cc(C)n(C)c2C)nnc1-c1ccccc1,·,–,–,–,–,–,·,
Cc1ccc(C=C2C(=O)c3ccccc3C2=O)s1,·,–,–,–,14.1µM,–,·,RECQ1 inh conf=?;ADP FP counter=–
O=C1c2nc3cc(-c4ccco4)[nH]n3c(=O)c2CN1Cc1ccccc1,?,?,–,?,11µM,?,–,RECQ1 inh conf=?;ADP FP counter=63µM
CN(Cc1ccc(C(C)(C)C)cc1)C(=O)C1CSC2(C)CCC(=O)N12 (centres undefined),–,·,–,–,·,·,·,
Oc1cc2c(cc1O)[C@@H]1c3ccc(O)c(O)c3OC[C@]1(O)C2,·,–,3.2µM,·,13µM,14µM,?,
CS(=O)(=O)NN1C(=O)c2ccccc2NC1c1c[nH]c2ccccc12 (centres undefined),–,–,–,–,–,?,·,
O=C(c1ccco1)N(c1ccccn1)c1ccccn1,·,–,–,–,–,–,·,
CSC1=C(C#N)C(=O)NC(c2ccccc2O)S1 (centres undefined),–,–,–,–,–,–,·,
Cc1ccc(SCC(=O)Nc2cccc(C)c2)cc1,–,–,–,–,25.1µM,–,–,
O=S(=O)(NCC(c1cccnc1)N1CCN(Cc2ccccc2)CC1)c1cc(F)ccc1F (centres undefined),·,–,–,–,·,·,·,
O=C(O)CCc1ccc(-c2ccc(Br)cc2)n1CC(=O)O,?,–,–,–,31.6µM,?,?,
O=C(COc1ccccc1)OCC(=O)c1ccc(S(=O)(=O)N2CCCCC2)cc1,–,·,–,–,·,·,·,
COCCN1C=C2C(=O)C(C)(OC(=O)C3CCCC3)C(=O)C(c3ccccc3)=C2C=C1CCCC(=O)OC (centres undefined),·,–[12.4 µM],–[12.4 µM],–,–[11.5 µM],?,·,
O=C(O)CCc1ccc(-c2ccccc2)n1CC(=O)O,–,–,–,–,–,?,·,
N[C@@H](CO)c1nnc([C@H](CC(=O)O)NC(=O)C2CCNCC2)o1,–,–,–,–,–,–,·,RECQ1 inh conf=–;ADP FP counter=–
SMILES,L3MBTL1 inh,BLM helicase inh,APEX1 inh,GCN5L2 inh,RECQ1 inh-1,JMJD2E inh,RECQ1 inh-2,others
O=C(Nc1cccc(-c2nc3cccnc3s2)c1)c1cccnc1Cl,·,–,–,–,–,–,·,
Cc1cc(C)cc(OCC(=O)Nc2nonc2-c2ccc(Br)cc2)c1,·,–,·,–,·,·,·,
COC(=O)c1ccccc1NC(=O)C/C(C)=N/NC(=O)Cc1ccc(Cl)cc1,·,–,–,–,·,·,·,
N#CC1=C(N)OC2=C(CC/C2=C\c2ccccc2Cl)C1c1ccccc1Cl (centres undefined),–,–,–,–,–,?,·,
CCCCCCOC1(c2ccccc2)OC(=O)c2ccccc21 (centres undefined),–,–,–,–,40µM,–,–,
O=C1CSC(=S)N1c1cccnc1,–,–,–,–,32µM,–,–,
COC(=O)CCC(=O)OC1(C)C(=O)C2=COC(c3ccc(OC)cc3)=CC2=C(Br)C1=O (centres undefined),·,–,?,–,?,–,56µM,
COc1cc2c(cc1OC)C(C1C(=O)CC(C)CC1=O)N(C(=O)CCl)CC2 (centres undefined),–,–,–,–,–,?,·,
COc1ccc2c(COC(=O)CC3Sc4ccccc4NC3=O)cc(=O)oc2c1 (centres undefined),?,–,–,?,–,–,·,
O=C(O)CCC(=O)Nc1nc2nc(-c3ccccc3)cc(-c3ccccc3)n2n1,–,–,–,–,–,?,·,RECQ1 inh conf=35µM;ADP FP counter=?
CS(=O)(=O)c1ccc2c(c1)sc1nc(=O)c(/C=C3/C=CC(=O)C(O)=C3)c(N)n12,?,25.1µM,25.1µM,?,15.8µM,3.16µM,7.94µM,
Cc1cccc(S(=O)(=O)c2c(C)cc(C)nc2Cl)c1,–,–,–,–,–,–,·,
O=C(COC(=O)c1cc2c(s1)CCCC2)Nc1ccc(Cl)cn1,–,–,–,–,–,–,·,
Nc1ccc(-c2ncc(-c3ccccc3)o2)cc1,·,–,–,–,·,·,·,
O=c1[nH]c(Nc2ccccc2)cc2ccccc12,–,–,?,–,?,?,?,
CCCCC1=CC2=CC(=O)C(C)(OC(=O)C3CCCC3)C(=O)C2=CO1 (centres undefined),·,–,–,–,?,–,79µM,
COc1cccc(OC)c1C(=O)Nc1ccccc1N1CCCCC1,–,–,–,–,·,·,·,
Cn1c(Cn2nnc3ccccc32)nnc1SCC(=O)N1c2ccccc2CCc2ccccc21,–,–,?,–,–,–,·,
